This passage reports Potency results from PubChem BioAssay AID1347131 (National Center for Advancing Translational Sciences (NCATS), 2019).

The campaign covered roughly 410,000 compounds. About 2,000 (0.49%) were called active. A call without a number means that no potency is given here. About 8% were inconclusive and are not listed. Calls come from the whole dose curve; tested in HEK293 reporter line. For the sample, actives were picked, then their nearest neighbours and some compounds at random.
Potency is the fitted concentration of half-maximal effect.

The nature of this assay: qHTS Assay for Foot and Mouth Disease Virus Antivirals: Primary Screen against the MLPCN compound library. Note: nearly all actives have a fitted effect of over 55% in size. Particulars: FMDV antiviral cell-based qHTS; series mostly up to 57.9 µM.
As to `C=C(C)C(=O)N1CC2(CC(c3cccc(NC(=O)COc4ccc(Cl)cc4)c3)=NO2)C[C@@H]1C(N)=O` (some centres not stated), the Potency result is “inactive”.

Consider `O=C(O)c1ccccc1-c1nc2ccccc2n1-c1ccccc1`, for which the Potency entry is “inactive”.

As to `Clc1cc(Br)ccc1OCCCNCc1ccccc1`, the Potency result was “inactive”.

As for `COc1ccc(C(=O)NCc2cc(C)nc3ccccc23)cc1`, the Potency result is “inactive”.

Regarding `COc1ccc(-c2cccc([C@H]3[C@@H]4C=CC[C@@H](C)[C@@H]4C(=O)N3Cc3ccccc3)c2)cc1`, the Potency entry was “inactive”.

In the case of `COc1ccc(NC(=S)N2CCN(Cc3ccc(C)cc3)CC2)cc1`, the Potency entry is “inactive”.

For the compound `CCOc1ccccc1N1CCN(CC(=O)Nc2ccccc2C(=O)NC2CC2)CC1`, the Potency entry is “inactive”.

`CC(=O)c1sc(NC(=O)C2CC(=O)N(Cc3ccccc3)C2)nc1-c1ccccc1` (configuration not stated): the Potency result is “inactive”.

Take `C=CC[C@@H](CC(=O)OC(C)(C)C)C(=O)OC[C@@H]1CCCN1C(=O)[C@@H](CC=C)CC(=O)N[C@@H](CO)Cc1ccccc1`: the Potency result was “inactive”.

Turning to `COc1ccccc1[C@]1(C)ON(c2ccccc2C(F)(F)F)C1=O`, the Potency was 14.1 µM (active).

Turning to `Cc1nn2c3c(cnc2c1-c1ccc(F)cc1)C(=O)CC(c1ccccc1)C3` (configuration not stated), the Potency entry was “inactive”.

Consider `COc1ccc(NC(=O)CNC(=O)Cn2c(C)cc3ccccc3c2=O)cc1OC`, for which the Potency entry is “inactive”.

Consider `CC(=O)N1CCc2c(sc3c2c(=O)n(CCc2ccccc2)c(=O)n3Cc2cccc(C)c2)C1`, for which the Potency entry was “inactive”.

`COc1cccc(-n2c(=O)c3c(C)c(C(=O)N(C)C)sc3n(Cc3ccc(F)cc3Cl)c2=O)c1`: the Potency result was “inactive”.

For the compound `O=C(c1ccc(F)cc1)N1CCC(c2nc(-c3ccc(S(=O)(=O)N4CCCC4)cc3)no2)CC1`, the Potency result is “inactive”.

Consider `CCOC(=O)c1sc(NC(=O)c2ccc(S(=O)(=O)N3CCCCC3)cc2)nc1-c1ccccc1`, for which the Potency entry is “inactive”.

`Cc1ccccc1CS(=O)(=O)c1ccc(C(=O)N2CCOCC2)cc1[N+](=O)[O-]`: the Potency result was “inactive”.

As to `C=CCn1c(=O)c(C(=O)Nc2ncccc2C)c(O)c2ccccc21`, the Potency result is “inactive”.

In the case of `Cn1c(=O)cc(SCC(=O)N2CCN(c3ccccc3)CC2)c2ccccc21`, the Potency entry was “inactive”.

With `COC(=O)c1[nH]c2cc(OC)ccc2c1NC(=O)CN1CCN(c2cccc(C)c2)C(C)C1` (configuration not stated), the Potency result is “inactive”.

Regarding `Clc1ccc(OCc2nc(-c3ccccn3)no2)c(Br)c1`, the Potency was 20 µM (active).

On to `CCOc1ccc(C(=O)N(Cc2cc(OC)c(OC)c(OC)c2)c2ccccn2)cc1`, for which the Potency result is “inactive”.

On to `C/C(N)=C(/C#N)C(=O)CSc1nc2ccc(C)cc2[nH]1`, for which the Potency is 22.4 µM (active).

On to `O=C(/C=C\Nc1ccccn1)c1ccccc1`, for which the Potency was 10 µM (active).

Regarding `CC(C)C(=O)N1CCC(CN=Cc2c(O)n(C3CCCCC3)c(=O)n(C3CCCCC3)c2=O)CC1`, the Potency was 25.1 µM (active).

As for `Cc1nc2cc(C(F)(F)F)ccc2n1C1CCN(Cc2nnnn2Cc2cccs2)CC1`, the Potency result was “inactive”.

Take `CCOC(=O)CC1(C)NC(C(=O)O)C(C)(C)S1` (configuration not stated): the Potency entry was “inactive”.

As to `O=C(NCCCCc1ccccc1)NC[C@@H]1CC[C@@H](Cc2ccc(-c3ccccc3)cc2)O1`, the Potency result was “inactive”.

In the case of `COc1ccc2[nH]cc(CCNc3ccnc(-c4c(C)noc4C)n3)c2c1`, the Potency result was “inactive”.

As for `CCOc1ncccc1C(=O)Nc1cc(S(=O)(=O)N(CC)CC)ccc1N1CCOCC1`, the Potency result is “inactive”.

As to `COC(=O)C1=C(C)N(c2cccc3ccccc23)C(=O)C1`, the Potency result was “inactive”.

For `CCOC(=O)c1cc(-c2ccccc2)n(CCC(=O)N2CCN(c3ccccc3OC)CC2)c1C`, the Potency result is “inactive”.

On to `CCCCCc1nn2cc(-c3ccccc3)nc2s1`, for which the Potency was 12.6 µM (active).

Take `Cc1ccc(N/C=C/C(=O)c2ccccc2)cc1C`: the Potency was 7.94 µM (active).

Take `O=C(Nc1nc2ccccc2s1)c1ccc2c(c1)OCO2`: the Potency was 14.1 µM (active).

Consider `CCCCn1nc2cc(C(=O)NCC34CC5CC(CC(C5)C3)C4)ccc2c1OC`, for which the Potency result was “inactive”.

In the case of `CC1CN(S(=O)(=O)c2ccc(C(=O)Nc3ccccc3F)cc2)CC(C)O1` (configuration not stated), the Potency entry is “inactive”.

Regarding `C=CC[C@@H](Cc1ccc(F)cc1)C(=O)OC[C@H]1CCCN1C(=O)[C@@H](CC=C)CC(=O)N(CCO)Cc1ccccc1`, the Potency entry was “inactive”.

For the compound `CCN1CCN(C(=O)C2CCN(c3nnc(C)c4c(C)n(-c5ccc(C)cc5)nc34)CC2)CC1`, the Potency result was “inactive”.

Consider `COc1ccc(Cl)cc1NC(=O)CCCS(=O)(=O)c1nc(-c2ccc(OC)c(OC)c2)cc(C(F)(F)F)n1`, for which the Potency was 28.2 µM (active).

On to `CC(=O)c1ccc(NC(=O)c2noc3c2CCC3)cc1`, for which the Potency is 20 µM (active).

`COc1cc(NC(=O)Nc2cccc(Cl)c2)c(C(=O)O)cc1OC`: the Potency entry is “inactive”.

As to `Cc1cc(C(=O)CSc2nc3ccccc3[nH]2)c(C)n1Cc1ccco1`, the Potency is 11.2 µM (active).

With `CCN(CC)c1ccc2cc(C(=O)NNC(=O)c3ccc(S(=O)(=O)N4CCCCC4)cc3)c(=O)oc2c1`, the Potency entry is “inactive”.

On to `CN1C(=O)N(CC(=O)Nc2cccc(S(=O)(=O)N(C)c3ccccc3)c2)C(=O)C12CCCCC2`, for which the Potency entry was “inactive”.

As for `Cc1oc(-c2ccc(Cl)cc2)nc1CN1CCCC(C(=O)NCCCN2CCCC2=O)C1` (configuration not stated), the Potency was 7.94 µM (active).

For the compound `CC(C)(C)OC(=O)CNC(=O)c1[nH]cnc1C(=O)N[C@@H](CCCCNC(=O)OC(C)(C)C)C(=O)OC(C)(C)C`, the Potency result is “inactive”.

Take `Cc1cc(C(=O)C(=O)N(C)C)c(C)n1-c1ccc([N+](=O)[O-])cc1`: the Potency result is “inactive”.

Turning to `CCOC(=O)Cc1csc(NC(=O)COc2ccc(OC)cc2)n1`, the Potency entry is “inactive”.

For `COc1ccc2oc(C(=O)Nc3nc4ccc(S(C)(=O)=O)cc4s3)c(C)c2c1`, the Potency result was “inactive”.

With `CC(C)CC(=O)Nc1nnc(SCC(=O)Nc2ccc(F)cc2)s1`, the Potency result is “inactive”.

As for `COc1ccc(-c2nc(NC(=O)c3[nH]c(C)c(C(C)=O)c3C)sc2C)cc1`, the Potency is 28.2 µM (active).

As for `Cc1ccccc1CN1C2=NCCN2c2ccccc21`, the Potency result was “inactive”.

For the compound `Cc1cc(N2CCN(C(=O)c3ccco3)CC2)n2nc(-c3cccc(Cl)c3)cc2n1`, the Potency was 22.4 µM (active).

As for `COc1ccc(/C=N/Nc2cc(C)nc3ccccc23)cc1`, the Potency result was “inactive”.

Take `CCN1C(=O)[C@H]2[C@@H](c3ccc(-c4ccc(Cl)c(Cl)c4)c(OC)c3)N[C@@](C)(C(=O)OC)[C@H]2C1=O`: the Potency result was “inactive”.

Consider `CCc1ccc(-n2c(=O)c3c4c(sc3n(CC(=O)N3CCCCC3CC)c2=O)CCC4)cc1` (configuration not stated), for which the Potency result was “inactive”.

For `Cc1nc2nc(-c3ccc(Cl)cc3)cn2nc1C`, the Potency is 10 µM (active).

Consider `Cc1ccc(-c2cc(-c3ccc(F)cc3)nc(N)c2C#N)o1`, for which the Potency entry is “inactive”.

Consider `CCOc1cc(CNCc2ccncc2)cc(Br)c1OCc1ccccc1F`, for which the Potency entry was “inactive”.

`Cc1ccccc1C(c1c(C)n(C)n(-c2ccccc2)c1=O)c1c(C)n(C)n(-c2ccccc2)c1=O`: the Potency entry is “inactive”.

Regarding `COc1ccccc1NC(=O)c1c(N=Cc2cccc([N+](=O)[O-])c2)cnn1C`, the Potency result was “inactive”.

For the compound `COc1ccccc1CC1(C)C(=O)Nc2ccc(OC(F)(F)F)cc21` (configuration not stated), the Potency result was “inactive”.

With `c1ccc(-c2nnc(-c3ccccn3)s2)nc1`, the Potency was 14.1 µM (active).

For `Cc1cc(C)cc(NC(=O)c2ccc3c(c2)nnn3C2CCCC2)c1`, the Potency result was “inactive”.

Turning to `CC(C)Oc1ccc(C(=O)NCC(=O)N2CCN(S(=O)(=O)/C=C/c3ccccc3)CC2)cc1`, the Potency result was “inactive”.

As for `Cc1ccc(Nc2nc(N)nc(CN3CCN(c4ccccc4F)CC3)n2)cc1`, the Potency entry was “inactive”.

As to `CCN(CCCNC(=O)CC(C(=O)N1CCc2ccccc21)n1ccnc1)c1cccc(C)c1` (configuration not stated), the Potency result was “inactive”.

For `Cc1ccc(-c2nnc(-c3ccccc3)c(N3CCOCC3)n2)cc1`, the Potency result is “inactive”.

Regarding `O=Cc1cc(Cl)ccc1OCCN1CCC(Cc2ccccc2)CC1`, the Potency entry was “inactive”.

Regarding `Cc1ccc2nc(-c3ccc(NC(=O)COC(=O)c4cncc(Br)c4)cc3)sc2c1`, the Potency is 17.8 µM (active).

On to `CCOc1ccc(NC(=O)N(Cc2ccc(CC)cc2)Cc2cn[nH]c2-c2ccc(OC)cc2)cc1`, for which the Potency entry is “inactive”.

As to `O=C(Nc1ccc2nc(SCCOc3ccccc3)sc2c1)c1ccc2c(c1)OCO2`, the Potency result is “inactive”.

Take `CCOc1cccc(C(=O)Nc2ccc(S(=O)(=O)N(Cc3ccccc3)c3ccccc3)cc2)c1`: the Potency result was “inactive”.

In the case of `Cc1ccc(NC(=O)C(=O)NCC2(c3ccccc3)CCCC2)cc1C`, the Potency result was “inactive”.

Consider `CC1=C/C(=C(/c2cc(C)c(O)c(Br)c2)c2ccccc2S(=O)(=O)O)C=C(Br)C1=O`, for which the Potency was 17.8 µM (active).

As for `CCc1nc2ccc(C(=O)Nc3cc(-c4ccccc4)ccc3OC)cn2c1N(C=O)CCC(C)C`, the Potency entry is “inactive”.

For `N#CC1=C(N)C(C#N)(C#N)C(c2cccnc2)C2CN(C(=O)OCc3ccccc3)CC=C12` (configuration not stated), the Potency is 22.4 µM (active).

On to `O=C1CC(c2ccco2)CC(O)=C1C=NCCN1CCN(C(=O)Nc2ccc(Cl)cc2)CC1` (configuration not stated), for which the Potency result is “inactive”.

Take `Cc1nn2c(=O)cc(COC(=O)c3ccc(C(C)(C)C)cc3)nc2s1`: the Potency entry was “inactive”.

`C=CCN(c1ccc(C(=O)Nc2cccc(C)c2)cc1)S(C)(=O)=O`: the Potency entry is “inactive”.

Turning to `Cc1cc(C)cc(-n2ccnc2SCC(=O)Nc2ccccc2F)c1`, the Potency result was “inactive”.

Turning to `Cc1ccc(C(=O)Nc2ccccc2C(=O)O)cc1S(=O)(=O)Nc1ccccc1`, the Potency result was “inactive”.

As for `Cc1ccc2c(c1)Cc1nc3ccccc3nc1-2`, the Potency was 14.1 µM (active).

With `COc1ccc2c(c1OC)C(=O)N1c3ccccc3C(=O)N(c3ccccc3F)C21` (configuration not stated), the Potency result was “inactive”.

On to `COc1cccc(C(=O)Nc2cccc(-c3nnc(-c4ccccc4)o3)c2)c1`, for which the Potency result is “inactive”.

Turning to `CCC(C)c1ccccc1OCCCCN1CCCC1` (configuration not stated), the Potency result is “inactive”.

`Cc1cccc(C(=O)O/N=C(\N)Cc2cccc3ccccc23)c1`: the Potency result was “inactive”.

`CN1CCN(S(=O)(=O)c2cccc(C(=O)Nc3ccc(Br)cc3Br)c2)CC1`: the Potency entry was “inactive”.

As for `COc1ccc(NC(=O)c2cc(-c3ccccn3)nc3ccccc23)cc1S(=O)(=O)N(C)C`, the Potency entry is “inactive”.

Turning to `CCc1c(C)c2ccc(O)c(CN3CCN(c4ccccc4)CC3)c2oc1=O`, the Potency result was “inactive”.

As to `CCc1nc(SCc2cccnc2)c2c(=O)n(C)c(=O)n(C)c2n1`, the Potency entry was “inactive”.

As to `CCc1ccc(OCc2ccc(C(=O)O)o2)cc1`, the Potency is 10 µM (active).

With `FC(F)(F)c1ccccc1N1CC1c1ccncc1` (configuration not stated), the Potency entry is “inactive”.

Take `CNc1nc(-c2ccc3c(c2)CCN3S(=O)(=O)c2ccccc2)c(C)s1`: the Potency entry was “inactive”.

Consider `Cn1c(=O)[nH]c(=O)c2c1nc(N1CCCCC1)n2CCOc1ccccc1`, for which the Potency entry was “inactive”.

`O=C(CSc1nc(=O)n(CCN2CCOCC2)c2c1CCC2)Nc1ccc(OC(F)(F)F)cc1`: the Potency entry is “inactive”.

Consider `CC(C)(C)c1ccc(C(=O)O/N=C(\N)c2ccccn2)cc1`, for which the Potency entry was “inactive”.

Regarding `COc1ccc(-c2noc(CN(C(=O)c3cccs3)C(C)C)n2)cc1`, the Potency entry was “inactive”.

Take `COc1cccc2sc(N3CCN(c4nc5ccccc5s4)CC3)nc12`: the Potency entry was “inactive”.

Turning to `Cc1ccc2c(c1)N(C(=O)Nc1cccc3c1CCCC3)CCO2`, the Potency result is “inactive”.

For the compound `C=CCOc1ccc(/C=C2/C(=O)ON=C2C)cc1OCC`, the Potency was 31.6 µM (active).
